For assay [1] the following is noted: Ebola virus entry reporter assay, green channel fluorescence. Background: Reporter assays use an easily measured gene product as a stand-in for the process of interest.
For assay [2] the following is noted: Ebola virus entry cell assay, ratio channel.

For part of these data: Results with a measured potency or affinity are listed apart. Calls of active or inactive are those of the source.

The term AC50 denotes the concentration at which the activity in the assay is half-maximal.

For `Cn1c(=O)c2c(ncn2CC(O)CO)n(C)c1=O` (stereo not given), the call in assay [1] and in assay [2] was inactive.

For the compound `CC(=O)N[C@@H](CS)C(=O)O`, the call in assay [1] and in assay [2] was inactive.

In the case of `NC(=O)OCC(COC(N)=O)c1ccccc1`, the result in assay [1] and in assay [2] was inactive.

With `O=C1NC(c2ccccc2)(c2ccccc2)C(=O)N1COP(=O)(O)O`, the compound was classed as inactive in assay [1] and in assay [2].

Turning to `Nc1nc(N)c2nc(-c3ccccc3)c(N)nc2n1`, the outcome in assay [1] and in assay [2] was inactive.

On to `Cc1nc(-c2ccc(OCC(C)C)c(C#N)c2)sc1C(=O)O`, for which the result in assay [1] and in assay [2] was inactive.

For `CCCCS(=O)(=O)N[C@@H](Cc1ccc(OCCCCC2CCNCC2)cc1)C(=O)O`, the call in assay [1] and in assay [2] was inactive.

As for `Cc1c(OCC(F)(F)F)ccnc1CS(=O)c1nc2ccccc2[nH]1` (stereo not given), the call in assay [1] and in assay [2] was inactive.

As for `OCCOCCN1CCN(C(c2ccccc2)c2ccc(Cl)cc2)CC1` (stereo not given), the call in assay [1] and in assay [2] was inactive.

Consider `O[C@@H]1CO[C@H]2[C@@H]1OC[C@@H]2O`, for which the outcome in assay [1] and in assay [2] was inactive.

For the compound `CCOC(=O)c1ncn2c1CN(C)C(=O)c1cc(F)ccc1-2`, the call in assay [1] and in assay [2] was inactive.

Regarding `CN(C)CCC[C@@]1(c2ccc(F)cc2)OCc2cc(C#N)ccc21`, the result in assay [1] and in assay [2] was inactive.

In the case of `CCCC(CCC)C(=O)O`, the compound was classed as inactive in assay [1] and in assay [2].

On to `NS(=O)(=O)c1cc2c(cc1C(F)(F)F)NCNS2(=O)=O`, for which the compound was classed as inactive in assay [1] and in assay [2].

In the case of `COc1ccccc1OCC(O)CN1CCN(CC(=O)Nc2c(C)cccc2C)CC1` (stereo not given), the result in assay [1] and in assay [2] was inactive.

`C[C@@H](O)[C@H]1C(=O)N2C(C(=O)O)=C(S[C@@H]3CN[C@H](C(=O)N(C)C)C3)[C@H](C)[C@H]12`: the result in assay [1] and in assay [2] was inactive.

Take `CCCCC1=NC2(CCCC2)C(=O)N1Cc1ccc(-c2ccccc2-c2nn[nH]n2)cc1`: the call in assay [1] and in assay [2] was inactive.

Take `C#C[C@]1(O)CC[C@H]2[C@@H]3CCC4=Cc5oncc5C[C@]4(C)[C@H]3CC[C@@]21C`: the result in assay [1] was inactive. In addition, in assay [2], the AC50 was 25.1 µM (active).

Regarding `CC12CC3CC(C)(C1)CC(N)(C3)C2`, the outcome in assay [1] and in assay [2] was inactive.

Regarding `CN(C/C=C/C#CC(C)(C)C)Cc1cccc2ccccc12`, the compound was called inactive in assay [1] and in assay [2].

`Cc1[nH]c(=O)c(C#N)cc1-c1ccncc1`: the outcome in assay [1] and in assay [2] was inactive.

In the case of `Cc1c(O)cccc1C(=O)N[C@@H](CSc1ccccc1)[C@H](O)CN1C[C@H]2CCCC[C@H]2C[C@H]1C(=O)NC(C)(C)C`, the call in assay [1] and in assay [2] was inactive.

For the compound `CC1=C(C(=O)O)N2C(=O)[C@@H](NC(=O)[C@H](N)c3ccc(O)cc3)[C@H]2SC1`, the compound was called inactive in assay [1] and in assay [2].

On to `COc1cc(Cc2cnc(N)nc2N)cc(OC)c1OC`, for which the call in assay [1] and in assay [2] was inactive.

On to `CN1CCN(C(c2ccccc2)c2ccccc2)CC1`, for which the compound was called inactive in assay [1] and in assay [2].

For `CCCCNC(=O)NS(=O)(=O)c1ccc(C)cc1`, the compound was called inactive in assay [1] and in assay [2].

As for `O=C(O)CCCc1ccccc1`, the result in assay [1] and in assay [2] was inactive.

For the compound `O=c1[nH]cnc2c1ncn2[C@H]1CC[C@@H](CO)O1`, the call in assay [1] and in assay [2] was inactive.

For `O=C1c2cccc3c2[C@H](CCC3)CN1[C@@H]1CN2CCC1CC2`, the call in assay [1] and in assay [2] was inactive.

Turning to `CC(C)(C)NC(=O)[C@@H]1CN(Cc2cccnc2)CCN1C[C@@H](O)C[C@@H](Cc1ccccc1)C(=O)N[C@H]1c2ccccc2C[C@H]1O`, the compound was classed as inactive in assay [1] and in assay [2].

Regarding `CC1(C)S[C@@H]2[C@H](NC(=O)[C@H](N)c3ccccc3)C(=O)N2[C@H]1C(=O)O`, the compound was called inactive in assay [1] and in assay [2].

For the compound `Cc1cn[nH]c1`, the result in assay [1] and in assay [2] was inactive.

Consider `COc1cc2ncnc(Nc3ccc(F)c(Cl)c3)c2cc1OCCCN1CCOCC1`, for which, in assay [1], the result was inactive. In addition, the AC50 in assay [2] is 15.8 µM (active).

Turning to `CC(C)(C#N)c1cc(Cn2cncn2)cc(C(C)(C)C#N)c1`, the result in assay [1] and in assay [2] was inactive.

On to `CNCCc1ccccn1`, for which the compound was called inactive in assay [1] and in assay [2].

For `O=C(O)P(=O)(O)O`, the compound was called inactive in assay [1] and in assay [2].

`Cc1ccc(-n2[nH]c(C)c(N=Nc3cccc(-c4cccc(C(=O)O)c4)c3O)c2=O)cc1C`: the compound was classed as inactive in assay [1] and in assay [2].

With `NC(=O)c1cn(Cc2c(F)cccc2F)nn1`, the compound was called inactive in assay [1] and in assay [2].

In the case of `COc1cc(C(=O)NCc2ccc(OCCN(C)C)cc2)cc(OC)c1OC`, the result in assay [1] and in assay [2] was inactive.

Turning to `NNc1nncc2ccccc12`, the call in assay [1] and in assay [2] was inactive.

For `Cc1ncc([N+](=O)[O-])n1CCO`, the result in assay [1] and in assay [2] was inactive.

In the case of `COCCCOc1cc(C[C@@H](C[C@H](N)[C@@H](O)C[C@H](C(=O)NCC(C)(C)C(N)=O)C(C)C)C(C)C)ccc1OC`, the outcome in assay [1] and in assay [2] was inactive.

For the compound `OCCN1C[C@H](O)[C@@H](O)[C@H](O)[C@H]1CO`, the call in assay [1] and in assay [2] was inactive.

`O=C1CCC(N2C(=O)c3ccccc3C2=O)C(=O)N1` (stereo not given): the compound was classed as inactive in assay [1] and in assay [2].

Take `O=C1[C@H](CC[C@H](O)c2ccc(F)cc2)[C@@H](c2ccc(O)cc2)N1c1ccc(F)cc1`: the result in assay [1] and in assay [2] was inactive.

(Values after PubChem BioAssay (NCATS).)
